Laboratory results reported in PubChem BioAssay (NCI).
About 79,000 compounds went through this panel and 15% of them were active in at least one assay; those are over-represented in the sample as a whole. The source made the active and inactive calls. Rule as the data show it: active = growth inhibition above about 70%; inactive = the rest.

What was measured:
[1] = NCI Yeast Anticancer Drug Screen. Data for the rad52 strain (AID 147);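 also: 0% = growth of vehicle-treated control cultures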; settings: S. cerevisiae rad52 mutant growth inhibition, stronger effect = higher value
Procedure, shortened: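 Yeast strain carrying a DNA damage repair alteration was exposed to test compounds. Growth inhibition was measured relative to vehicle-treated controls.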

[2] = NCI Yeast Anticancer Drug Screen. Data for the wt1 strain (AID 149);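 also: 0% = growth of vehicle-treated wt1 cultures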; settings: S. cerevisiae wt1 strain (SPY 50644) growth inhibition, stronger effect = higher value
Procedure, shortened: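 Yeast wt1 strain exposed to compounds; growth inhibition measured relative to vehicle-treated controls.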

[3] = NCI Yeast Anticancer Drug Screen. Data for the rad50EPP+ strain (AID 151);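 also: 0% = growth of vehicle-treated control cultures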; settings: S. cerevisiae rad50 mutant strain, stronger effect = higher value
Procedure, shortened: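 Yeast strain carrying rad50 alteration (rad50EPP+) exposed to compounds; growth inhibition measured relative to vehicle-treated controls.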

[4] = NCI Yeast Anticancer Drug Screen. Data for the mgt1 strain (AID 153); settings: S. cerevisiae mgt1 mutant growth inhibition, stronger effect = higher value
Procedure, shortened: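 Yeast mgt1 strain (DNA repair/cell-cycle alteration panel) exposed to compounds; growth inhibition measured relative to vehicle-treated controls.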

[5] = NCI Yeast Anticancer Drug Screen. Data for the rad50 strain (AID 155);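 also: 0% = growth of vehicle-only cultures of the same strain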; settings: S. cerevisiae rad50 strain growth inhibition, stronger effect = higher value
Procedure, shortened: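 Yeast carrying a defined DNA repair defect were exposed to test compounds, and growth was compared with vehicle-treated controls to give percent inhibition.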

[6] = NCI Yeast Anticancer Drug Screen. Data for the rad14 strain (AID 159);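 also: 0% = growth of vehicle-treated control cultures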; settings: S. cerevisiae rad14 strain growth inhibition, stronger effect = higher value
Procedure, shortened: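 Yeast cells carrying a defined DNA-repair defect were exposed to compounds, and growth inhibition was calculated relative to vehicle-treated control cultures.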

[7] = NCI Yeast Anticancer Drug Screen. Data for the sgs1 mgt1 strain (AID 161);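 also: 0% = growth of cultures given vehicle only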; settings: S. cerevisiae sgs1 mgt1 strain, stronger effect = higher value
Procedure, shortened: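 Compounds are added to genetically altered yeast, and growth is compared with cultures given vehicle alone to give percent inhibition.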

[8] = NCI Yeast Anticancer Drug Screen. Data for the CLN2oe strain (AID 163);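 also: 0% = growth of vehicle-only control cultures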; settings: S. cerevisiae CLN2oe strain, stronger effect = higher value
Procedure, shortened: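 Yeast cells carrying a defined cell-cycle control alteration were exposed to test compounds. Growth inhibition was scored against vehicle-treated control cultures.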

[9] = NCI Yeast Anticancer Drug Screen. Data for the cln2 rad14 strain (AID 165);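 also: 0% = growth equal to vehicle treated cultures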; settings: S. cerevisiae cln2 rad14 strain, stronger effect = higher value
Procedure, shortened: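 Yeast carrying cln2 and rad14 alterations (cell cycle control and DNA damage repair) were exposed to compounds. Growth inhibition was measured against vehicle-treated controls.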

[10] = NCI Yeast Anticancer Drug Screen. Data for the bub3 strain (AID 167); settings: S. cerevisiae bub3 mutant strain, stronger effect = higher value
Procedure, shortened: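 Compounds were applied to a genetically altered yeast strain carrying a cell-cycle control defect. Growth inhibition was scored against vehicle-treated controls.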

[11] = NCI Yeast Anticancer Drug Screen. Data for the wt2 strain (AID 169);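 also: 0% = growth of vehicle-treated yeast cultures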; settings: S. cerevisiae wt2 strain growth inhibition, stronger effect = higher value
Procedure, shortened: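 Yeast cells were exposed to test compounds, and growth inhibition was measured relative to vehicle-treated controls.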

[12] = NCI Yeast Anticancer Drug Screen. Data for the mlh1 strain (AID 171);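 also: 0% = growth of vehicle-treated control cultures of the same strain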; settings: S. cerevisiae mlh1 strain growth inhibition, stronger effect = higher value
Procedure, shortened: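 Yeast carrying a defined genetic alteration in DNA damage repair or cell cycle control were exposed to test compounds. Growth inhibition was measured relative to vehicle-treated controls.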

[13] = NCI Yeast Anticancer Drug Screen. Data for the sgs1 strain (AID 173);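 also: 0% = growth of vehicle-only control cultures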; settings: S. cerevisiae sgs1 mutant, stronger effect = higher value
Procedure, shortened: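 Yeast mutant strains carrying defined defects in DNA damage repair or cell cycle control were exposed to test compounds. Growth inhibition was scored against vehicle-treated controls.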

[14] = NCI Yeast Anticancer Drug Screen. Data for the mlh1 rad18 strain (AID 175); settings: S. cerevisiae mlh1 rad18 strain growth inhibition, stronger effect = higher value
Procedure, shortened: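 Growth inhibition of the yeast strain was measured after compound exposure and expressed relative to vehicle-treated controls. The strain carries defined defects in DNA damage repair.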

[15] = NCI Yeast Anticancer Drug Screen. Data for the mec2-1 strain (AID 157); settings: S. cerevisiae mec2-1 strain, stronger effect = higher value
Procedure, shortened: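 mec2-1 yeast strain, carrying an alteration in DNA damage repair or cell cycle control, was exposed to compounds; growth inhibition was measured relative to vehicle-treated controls.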

[16] = NCI Yeast Anticancer Drug Screen. Data for the rad18 strain (AID 177); settings: S. cerevisiae rad18 mutant growth inhibition, stronger effect = higher value
Procedure, shortened: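 Yeast carrying a defined DNA damage repair alteration were exposed to compounds. Growth inhibition was expressed relative to vehicle-treated controls.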

[17] = at 5.0 µM (retest, dose inferred, filed as 0.5)
[18] = at 50.0 µM (retest, dose inferred, filed as 5.0)

Measured: growth inhibition

CCOP(=O)(OCC)/C(C#N)=C\c1cccc2ccccc12
active: [1]; at 33.0 µM 92% | [1]; at 100.0 µM 97% | [2]; at 33.0 µM 87% | [2]; at 100.0 µM 98% | [4]; at 33.0 µM 84% | [4]; at 100.0 µM 98% | [5]; at 33.0 µM 92% | [5]; [18] 90% | [5]; at 50.0 µM 85.7% | [5]; at 100.0 µM 98% | [6]; at 33.0 µM 87% | [6]; at 100.0 µM 97% | [7]; [18] 90% | [7]; at 50.0 µM 89.2% | [8]; at 100.0 µM 98% | [9]; [18] 93% | [9]; at 50.0 µM 88.8% | [10]; at 33.0 µM 83% | [10]; [18] 95% | [10]; at 50.0 µM 89.2% | [10]; at 100.0 µM 97% | [11]; at 33.0 µM 82% | [11]; at 100.0 µM 98% | [12]; at 33.0 µM 89% | [12]; at 100.0 µM 98% | [13]; at 33.0 µM 93% | [13]; at 100.0 µM 99% | [14]; [18] 95% | [14]; at 50.0 µM 86.2%
inactive: [1]; at 1.2 µM -2% | [1]; at 3.7 µM -1% | [1]; at 11.0 µM 12% | [2]; at 1.2 µM 2% | [2]; at 3.7 µM 8% | [2]; at 11.0 µM 6% | [3]; at 1.2 µM 8% | [3]; at 3.7 µM 10% | [3]; at 11.0 µM 3% | [3]; at 33.0 µM 22% | [3]; at 100.0 µM 41% | [4]; at 1.2 µM -6% | [4]; at 3.7 µM -10% | [4]; at 11.0 µM -21% | [5]; at 1.2 µM -4% | [5]; at 3.7 µM 1% | [5]; [17] 14% | [5]; at 11.0 µM 22% | [6]; at 1.2 µM -8% | [6]; at 3.7 µM -13% | [6]; at 11.0 µM -25% | [7]; [17] 53% | [8]; at 1.2 µM 13% | [8]; at 3.7 µM 2% | [8]; at 11.0 µM -7% | [8]; at 33.0 µM 59% | [9]; [17] 12% | [10]; at 1.2 µM -29% | [10]; at 3.7 µM -13% | [10]; [17] -3% | [10]; at 11.0 µM -41% | [11]; at 1.2 µM -6% | [11]; at 3.7 µM -2% | [11]; at 11.0 µM 2% | [12]; at 1.2 µM 11% | [12]; at 3.7 µM 10% | [12]; at 11.0 µM 17% | [13]; at 1.2 µM 22% | [13]; at 3.7 µM 23% | [13]; at 11.0 µM 43% | [14]; [17] -13%

O=S1(=O)CCC2=CC(C(F)(F)F)=CC(C(F)(F)F)=CN21
inactive: [1]; at 1.2 µM 26% | [1]; at 3.7 µM 42% | [2]; at 1.2 µM 2% | [2]; at 3.7 µM 29% | [2]; at 11.0 µM 53% | [3]; at 1.2 µM 2% | [3]; at 3.7 µM 16% | [3]; at 11.0 µM 24% | [3]; at 33.0 µM 38% | [5]; at 1.2 µM 61% | [5]; [17] 38% | [15]; at 1.2 µM 52% | [15]; at 3.7 µM 61% | [15]; [17] 66% | [6]; at 1.2 µM 25% | [6]; at 3.7 µM 38% | [6]; at 11.0 µM 67% | [8]; at 1.2 µM 25% | [8]; at 3.7 µM 22% | [8]; at 11.0 µM 40% | [8]; at 33.0 µM 68% | [9]; [17] 13% | [10]; at 1.2 µM 26% | [10]; at 3.7 µM 52% | [10]; [17] 57% | [11]; at 1.2 µM 3% | [11]; at 3.7 µM 14% | [11]; at 11.0 µM 51% | [12]; at 1.2 µM 27% | [12]; at 3.7 µM 36% | [12]; at 11.0 µM 67% | [13]; at 1.2 µM 51% | [13]; at 3.7 µM 67% | [16]; at 1.2 µM 54% | [16]; at 3.7 µM 67%
active: [1]; at 11.0 µM 71% | [1]; at 33.0 µM 89% | [1]; at 100.0 µM 98% | [2]; at 33.0 µM 83% | [2]; at 100.0 µM 98% | [3]; at 100.0 µM 79% | [5]; at 3.7 µM 71% | [5]; at 11.0 µM 79% | [5]; at 33.0 µM 89% | [5]; [18] 96% | [5]; at 50.0 µM 95.5% | [5]; at 100.0 µM 98% | [15]; at 11.0 µM 81% | [15]; at 33.0 µM 93% | [15]; [18] 97% | [15]; at 50.0 µM 97.9% | [15]; at 100.0 µM 99% | [6]; at 33.0 µM 91% | [6]; at 100.0 µM 98% | [8]; at 100.0 µM 98% | [9]; [18] 92% | [9]; at 50.0 µM 83.9% | [10]; at 11.0 µM 78% | [10]; at 33.0 µM 92% | [10]; [18] 89% | [10]; at 50.0 µM 96.9% | [10]; at 100.0 µM 98% | [11]; at 33.0 µM 83% | [11]; at 100.0 µM 98% | [12]; at 33.0 µM 86% | [12]; at 100.0 µM 98% | [13]; at 11.0 µM 80% | [13]; at 33.0 µM 94% | [13]; at 100.0 µM 99% | [14]; [17] 76% | [14]; [18] 98% | [14]; at 50.0 µM 97.2% | [16]; at 11.0 µM 79% | [16]; at 33.0 µM 90% | [16]; at 100.0 µM 97%
